Measurements from PubChem BioAssay AID624273 (Broad Institute, 2012).
Screen size: about 1,000 compounds; about 230 (23%) were called active. About 1% were inconclusive and are not listed. How the calls were made is not given here. Some of the results follow. Measured potencies and affinities stand elsewhere.

Target: Long-chain-fatty-acid--AMP ligase FadD28 (Mycobacterium tuberculosis (strain ATCC 25618 / H37Rv)) (UniProt P9WQ59)
Test: inhibitors of FadD28 bisubstrate probe binding, dose response, biochemical, fluorescence polarization, cherry-pick (AID 624273)
Conditions: series mostly up to 50 µM; activity change, negative = inhibition: at the top concentration

Sequence of Long-chain-fatty-acid--AMP ligase FadD28 (Mycobacterium tuberculosis (strain ATCC 25618 / H37Rv)) (P9WQ59 whole entry, looked up): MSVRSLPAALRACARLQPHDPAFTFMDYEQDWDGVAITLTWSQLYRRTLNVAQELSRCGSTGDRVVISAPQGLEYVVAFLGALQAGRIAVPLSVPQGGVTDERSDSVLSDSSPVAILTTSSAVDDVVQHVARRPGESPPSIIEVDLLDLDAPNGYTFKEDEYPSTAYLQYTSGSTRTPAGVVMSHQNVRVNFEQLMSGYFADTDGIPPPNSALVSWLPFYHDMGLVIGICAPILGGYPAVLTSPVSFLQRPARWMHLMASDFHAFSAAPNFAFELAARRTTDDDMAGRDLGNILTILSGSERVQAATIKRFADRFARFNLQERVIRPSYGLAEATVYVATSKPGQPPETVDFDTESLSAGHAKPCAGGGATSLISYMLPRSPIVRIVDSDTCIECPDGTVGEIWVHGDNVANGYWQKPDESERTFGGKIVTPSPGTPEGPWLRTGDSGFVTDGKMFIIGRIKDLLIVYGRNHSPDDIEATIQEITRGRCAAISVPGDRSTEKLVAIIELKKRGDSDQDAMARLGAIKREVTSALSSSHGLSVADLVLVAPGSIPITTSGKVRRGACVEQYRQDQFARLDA

| Compound | activity change, negative = inhibition |
| --- | --- |
| Cc1oc(/C=N/NS(=O)(=O)c2ccccc2)cc1Br | -12.7% (inactive) |
| Cc1sc(-n2c(C)cc(/C=C3\SC(=S)NC3=O)c2C)c(C#N)c1C | -17.2% (inactive) |
| O=C1C2ON(c3ccccc3)C(c3ccccn3)C2C(=O)N1c1ccc(Br)cc1 (stereo unspecified) | -17% (inactive) |
| Cn1nnnc1NCc1cccc(Cl)c1 | -1.85% (inactive) |
| Cc1nnc(NC(=O)c2sc3nc(-c4cccs4)cc(C(F)(F)F)c3c2N)s1 | -3.55% (inactive) |
| O=C(Cn1cnc2c(oc3nc4c(cc32)CCCC4)c1=O)Nc1cccc(Cl)c1 | -19.7% (inactive) |
| COc1ccccc1NC(=O)CSCC(=O)N1c2ccccc2CCc2ccccc21 | 3.81% (inactive) |
| N#Cc1ccccc1NC(=O)c1cc(=O)c2ccccc2o1 | -1.27% (inactive) |
| NC(Cc1ccc(Cl)cc1)c1csc(NC(=O)Nc2ccccc2)n1 (stereo unspecified) | 17.3% (inactive) |
| Nc1ccc(C(CC(=O)O)n2cccc2)cc1 (stereo unspecified) | -9.59% (inactive) |
| Cc1ccc(Cn2nnc3c(=O)[nH]c(C4CCN(S(=O)(=O)Cc5ccccc5)CC4)nc32)cc1 | -2.02% (inactive) |
| COc1cc(/C=C2/C(=O)NN(c3cccc(Cl)c3)C2=O)cc(OC)c1O | -11.7% (inactive) |
| COc1cc(/C=C2/C(=O)NN(c3ccc(Cl)cc3)C2=O)ccc1OC(=O)c1ccco1 | -6.33% (inactive) |
| Cc1ccc(OCC(=O)NCCS(=O)(=O)N2CCN(c3ccccc3)CC2)cc1 | -4.58% (inactive) |
| CCc1cccc(NC(=O)Cn2c(=O)oc3cc(S(=O)(=O)N4CCOCC4)ccc32)c1 | -29.4% (inactive) |
| CCC(=O)c1ccc(OCC(=O)Nc2cccc(S(=O)(=O)N3CCCCCC3)c2)cc1 | -10.1% (inactive) |
| Cc1cccc(NC(=O)c2cccc(S(=O)(=O)N3CCc4ccccc4C3)c2)n1 | -2.05% (inactive) |
| COc1ccc(S(=O)(=O)N2CCCCC2)cc1NC(=O)CN1CCN(C(C)=O)CC1 | -3.48% (inactive) |
| CN(CC(=O)N1CCc2ccccc21)S(=O)(=O)c1cccc2cccnc12 | 3.09% (inactive) |
| Cc1ccc(S(=O)(=O)N(C)C)cc1NC(=O)C(C)[N+]12CCN(CC1)CC2 (stereo unspecified) | -5.61% (inactive) |
| CC1CCCN(Cc2c(O)ccc3c(=O)c(-c4nc5ccccc5s4)c(N)oc23)C1 (stereo unspecified) | -5.96% (inactive) |
| CN1C(=O)C2C=CC1C1C(=O)N(c3ccccc3)C(=O)C21 (stereo unspecified) | -6.91% (inactive) |
| Cc1ccc(S(=O)(=O)N(C)C)cc1NC(=O)CSc1nnnn1-c1ccc(O)cc1 | -14.5% (inactive) |
| CC1(C)Cc2nc3oc4c(NCc5ccccc5)ncnc4c3cc2CO1 | -2.72% (inactive) |
| CCN=c1scc(C)n1/N=C/c1cc(Br)c(O)c(Br)c1 | -4.09% (inactive) |
| O=C(CSc1ncn[nH]1)Nc1ccc(S(=O)(=O)Nc2ncccn2)cc1 | -3.33% (inactive) |

| Compound | activity change, negative = inhibition |
| --- | --- |
| O=C(CSc1ccc(Br)c2cccc(Cl)c12)Nc1ccc(S(=O)(=O)Nc2nccs2)cc1 | -15.1% (inactive) |
| COc1ccccc1COC(=O)c1cccc(S(=O)(=O)N2CCCC2)c1 | -0.209% (inactive) |
| COc1ccccc1[C@@H]1C(c2cccc(C)c2)=NN(c2ccccc2)[C@H]1C(=O)N1CCOC1=O | 0.248% (inactive) |
| O=c1cc(CN2CCc3ccccc32)c2ccc(O)cc2o1 | -8.7% (inactive) |
| O=C(O)Cc1ccc2c(c1)N(S(=O)(=O)c1cccs1)CC(C(=O)O)O2 (stereo unspecified) | -14.2% (inactive) |
| OCCN1CCN(c2ncnc3c2ncn3[C@H]2CN(Cc3ccncc3)C[C@@H](CO)O2)CC1 | -2.24% (inactive) |
| COc1ccc(CCNC(=O)CN(c2ccc(C)cc2)S(=O)(=O)c2c(C)noc2C)cc1OC | -2.72% (inactive) |
| Nc1ccc2c(c1)[nH]c(=O)c1cc(N)ccc12 | -0.111% (inactive) |
| O=[N+]([O-])c1cc(S(=O)(=O)Nc2cccc(C(F)(F)F)c2)ccc1-n1nnc2ccccc21 | -21.8% (inactive) |
| NS(=O)(=O)c1cccc(NS(=O)(=O)c2ccc(/C=C/C(=O)OCC(=O)c3ccccc3)cc2)c1 | -0.888% (inactive) |
| CC(=O)Nc1ccc(S(=O)(=O)NC2=C(N3CCN(c4ccc(F)cc4)CC3)C(=O)c3ccccc3C2=O)cc1 | -18.6% (inactive) |
| Cc1cc(NS(=O)(=O)c2ccc(NC(=O)Cc3ccccc3)cc2)nc(C)n1 | -4.8% (inactive) |
| COc1ccccc1NS(=O)(=O)c1cccc(NC(=O)Nc2cccc(Cl)c2)c1 | -3.21% (inactive) |
| O=C1C(Cl)=C(NCCN2CCOCC2)C(=O)c2ccccc21 | -8.82% (inactive) |
| O=C(NN=C1CCCC1)c1cc(Cl)cc(Cl)c1O | -17.8% (inactive) |
| N#Cc1cc2c(nc1SCc1ccc(Cl)nc1)CCCCC2 | -3.38% (inactive) |
| Cc1ccc2oc(C(=O)N3CCCCCC3)c(C)c2c1 | 0.038% (inactive) |
| O=C(CSc1ccccn1)N1CCN(S(=O)(=O)c2ccc(Cl)cc2)CC1 | -7.31% (inactive) |
| Cc1ccnc(NC(=O)CCC(=O)N(CC(=O)NCC2CCCO2)Cc2ccc(F)cc2)c1 (stereo unspecified) | -1.94% (inactive) |
| Cc1cc[n+](CC(=O)c2cc3ccccc3oc2=O)cc1 | -3.16% (inactive) |
| O=C1NC(=O)N(Cc2ccc(F)cc2)C(=O)/C1=C\c1ccoc1 | -9.04% (inactive) |
| COc1ccc(C(=O)N/N=C2\SCC(=O)N2Cc2ccc3c(c2)OCO3)c(OC)c1 | -23.6% (inactive) |
| CCNC(=S)N1CCN(CC(=O)Nc2ccc(Br)cc2)CC1 | 15% (inactive) |
| Nc1ccccc1/C=N\N=C/c1ccccc1N | -5.39% (inactive) |
| COc1ccc(CCNC(=O)CCNC(=O)N2CC(=O)Nc3ccccc32)cc1 | -1.19% (inactive) |
| CN(C)C1(c2nnnn2-c2ccc(Cl)cc2)CCCCC1 | -6.34% (inactive) |

| Compound | activity change, negative = inhibition |
| --- | --- |
| N#Cc1c(C#N)c(-c2ccccc2)n(-c2ccc(C(=O)O)cc2)c1N | -2.68% (inactive) |
| O=C(c1[nH]c(C(F)(F)F)nc1-c1ccccc1)N1CCN(c2ccccn2)CC1 | -6.13% (inactive) |
| CC(=O)Nc1ccc(/C=N\NC(=O)CNS(=O)(=O)c2ccc([N+](=O)[O-])cc2)cc1 | -16.2% (inactive) |
| COc1ccc(/C=C/C(=O)N2CC(C)OC(C)C2)cc1OC (stereo unspecified) | -2.82% (inactive) |
| COC(=O)CSc1nnc(CNC(=O)c2cc(OC)cc(OC)c2)n1-c1ccc(F)cc1 | 49.8% (inactive) |
| O=c1[nH]c(=S)[nH]c2c1C(c1ccc(Br)cc1)c1c([nH]c(=S)[nH]c1=O)O2 | -8.68% (inactive) |
| O=C(OCC(=O)N1CCCC1)c1cccs1 | -3.69% (inactive) |
| O=C1NCCN(C(=O)CCc2nnc(-c3ccsc3)o2)C1c1ccc(F)cc1 (stereo unspecified) | -10.6% (inactive) |
| COc1ccc(C2(CNC(=O)c3ccc(OC)c([N+](=O)[O-])c3)CCCCC2)cc1OC | -1.23% (inactive) |
| O=C(O)CCCN1C(=O)/C(=C/c2ccc(-c3nc4ccccc4s3)o2)SC1=S | -4.59% (inactive) |
| Cc1ccc(-c2nn(-c3ccccc3)cc2/C=C2\SC(=S)N(CCCCCC(=O)O)C2=O)o1 | 46.1% (inactive) |
| CC1(c2ccc(OC(F)F)cc2)NC(=O)N(CC(=O)Nc2ccc3[nH]c(=O)[nH]c3c2)C1=O (stereo unspecified) | -3.88% (inactive) |
| CC(C)CNC(=O)c1cc(S(=O)(=O)N2CCOCC2)ccc1N1CCCC1 | -5.51% (inactive) |
| Cc1ccc(NS(=O)(=O)c2ccc(NC(=O)CN(c3cc([N+](=O)[O-])ccc3C)S(C)(=O)=O)cc2)c(C)c1 | -0.627% (inactive) |
| COC(=O)Cc1cc(=O)n(-c2nc3ccccc3s2)[nH]1 | -9.29% (inactive) |
| Cc1ccccc1-c1cc2nc(NCc3ccccc3)n(C)c(=O)c2s1 | 10.3% (inactive) |
| O=C(/C=C/c1ccco1)Nc1sc2c(c1C(=O)O)CCC2 | 0.459% (inactive) |
| CC(=O)Nc1ccc(NC(=O)CSc2nc3nc(C)cc(C)c3c(=O)[nH]2)cc1 | -2.41% (inactive) |
| COc1ccc(-n2nnnc2SCC(=O)c2ccc(O)c(O)c2)cc1 | -12.5% (inactive) |
| CCC(=O)Nc1cccc(-n2nnnc2SCC(=O)c2ccc(C)c(C)c2)c1 | -13% (inactive) |
| CCOc1ccccc1NC(=O)CN(C)S(=O)(=O)c1cnc[nH]1 | -5.79% (inactive) |
| Cc1cc(SCNC(=O)c2ccccc2)nc(C(C)C)n1 | -7.43% (inactive) |
| COc1ccc(C(C(=O)NC2CCCCC2)N(C(=O)c2sc(C)nc2C)c2ccc(OC)cc2)cc1 (stereo unspecified) | 9.21% (inactive) |
| Cc1c(Cc2ccc3c(c2)OCO3)sc(NC(=O)c2ccc3ccccc3c2)c1C(N)=O | -7.43% (inactive) |
| CCOC(=O)CNC(=O)Cn1cnc2c(cnn2-c2ccc(C)cc2)c1=O | -4.81% (inactive) |
| O=c1c2ccccc2c(-c2ccc(O)cc2)nn1-c1cccc(C(F)(F)F)c1 | 4.72% (inactive) |

| Compound | activity change, negative = inhibition |
| --- | --- |
| CC(C)CN(C(=O)c1ccc(-n2cncn2)c([N+](=O)[O-])c1)C1CCS(=O)(=O)C1 (stereo unspecified) | -8.25% (inactive) |
| C/C(Cl)=C\Cn1c(O)c(N=O)c2ccccc21 | 3.06% (inactive) |
| CC(=O)N1CC2(C)CN(C(C)=O)CC(C)(C1)C2=O | -4.73% (inactive) |
| O=C1ON=C(c2cccc([N+](=O)[O-])c2)/C1=C/c1ccc(O)cc1 | -19.1% (inactive) |
| O=C(O)CC1S/C(=N/N=C/c2ccc(-c3ccc(Cl)c([N+](=O)[O-])c3)o2)NC1=O (stereo unspecified) | -14.3% (inactive) |
| Cc1ccc(-n2cccc2/C=C2/NC(=O)N(CC(=O)Nc3cccc(C)c3)C2=O)cc1 | -3.09% (inactive) |
| COCCNC(=O)C1CCC(CNS(=O)(=O)c2ccc3c(c2)CC(C)N3C(=O)C2CC2)CC1 (stereo unspecified) | -4.61% (inactive) |
| COc1ccc(N/C=C(\C2OC(=O)c3ccccc32)[N+](=O)[O-])cc1 (stereo unspecified) | -6.01% (inactive) |
| CCOc1cc(C2C(C(=O)OC(C)C)=C(C)N=C3SCCC(=O)N32)ccc1OC(C)=O (stereo unspecified) | 0.929% (inactive) |
| c1ccc2c(C[C@@H]3CNCCN3CC3CCCCC3)cccc2c1 | 11.1% (inactive) |
| COC(=O)CSc1nc2ccccc2nc1SCC(=O)OC | -3.98% (inactive) |
| O=[N+]([O-])c1ccc(OCCn2cncn2)cc1 | -11.1% (inactive) |
| COC(=O)c1ccc(Cl)c(NS(=O)(=O)c2ccc3c(c2)OCCO3)c1 | -4.88% (inactive) |
| Cc1cc(C)n(CCN(C)C(=O)CCc2nnc(-c3ccc4c(c3)OCO4)o2)n1 | -9.68% (inactive) |
| CN(C)C=NCCn1c(N2CCOCC2)nc2c1c(=O)n(C)c(=O)n2C | -6.64% (inactive) |
| O=C(O)CN1CCN(Cc2ccccc2F)C1=O | -2.23% (inactive) |
| C=CCn1c(SCC(N)=O)nnc1-c1cnccn1 | -1.85% (inactive) |
| CCOC(=O)c1nc(NCc2cccnc2)c2ccccc2n1 | 1.8% (inactive) |
| Cc1ccc(S(=O)(=O)N(CC(=O)Nc2cc(C)ccc2C)C(=O)N2CCN(C)CC2)cc1 | -11.5% (inactive) |
| CN(CC(=O)Nc1ccc(Cl)c(C(F)(F)F)c1)C(=O)c1cccnc1Sc1ccccc1 | 4.04% (inactive) |
| O=C(O)c1c(C(=O)O)c(-c2ccc(Br)cc2)n2c1CSC2 | -0.118% (inactive) |
| CCCC1SCC(C)(C)NC1=O (stereo unspecified) | -1.99% (inactive) |
| Cc1cc(S(=O)(=O)Nc2c(NC3CCCCC3)c3ccccc3oc2=O)ccc1F | -1.83% (inactive) |
